# Results from PubChem BioAssay.
# Several values for one entry are separate records, joined by “and”; a condition that tells them apart may be missing. Equal values may be shown once. Activity calls are given as the source filed them. Unless noted, the rule behind the calls is not given here.
# Assays:
# [1] = tested on: XIP peptide (Xip251-270) binding; assay: XIP fragment 251-270 binding compounds – biochemical, small-molecule microarray, fluorescence 635/667 nm, 0.1 µg/mL protein, primary screen (AID 1182); conditions: fluorescent protein binding, 635 nm, higher = more signal, called active from +8 up or from −8 down
# [2] = tested on: XIP peptide (Xip251-270); assay: compounds binding XIP fragment 251-270 – biochemical, small-molecule microarray, fluorescence 635/667 nm, 0.5 µg/mL protein, primary screen (AID 1183); conditions: fluorescence 635 nm, higher = more signal
# [3] = blood-stage malaria parasite viability loss – strain 3D7, DAPI fluorescence, 100 nL, primary screen (AID 1184);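 note: parasites grown inside human red blood cells in medium with human serum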; conditions: P. falciparum 3D7 growth, 3 d, higher = more signal
# [4] = molecular target: Homeobox protein Hox-A13 (Mus musculus) (UniProt Q62424); assay: disruptors of Hoxa13 oligonucleotide interaction – biochemical, fluorescence polarization, labeled oligonucleotide, primary screen (AID 1185); conditions: Hoxa13:DNA binding, 15 min, higher = more signal, called active from +8 up or from −8 down
# Sequence of Homeobox protein Hox-A13 (Mus musculus) (Q62424 whole entry, looked up): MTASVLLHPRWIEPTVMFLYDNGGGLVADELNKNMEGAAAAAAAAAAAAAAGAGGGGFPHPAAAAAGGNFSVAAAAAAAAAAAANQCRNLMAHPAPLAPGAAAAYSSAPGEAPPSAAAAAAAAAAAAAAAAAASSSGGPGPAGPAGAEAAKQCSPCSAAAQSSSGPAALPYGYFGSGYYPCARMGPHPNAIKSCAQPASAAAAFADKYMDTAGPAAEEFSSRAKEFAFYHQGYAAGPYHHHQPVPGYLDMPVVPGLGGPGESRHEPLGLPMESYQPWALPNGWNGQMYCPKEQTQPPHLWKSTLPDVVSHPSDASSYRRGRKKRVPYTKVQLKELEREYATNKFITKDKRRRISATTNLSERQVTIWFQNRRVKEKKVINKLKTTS
# [5] = blockers of DNA damage checkpoint Chk1 activation – imaging, HeLa, hydroxyurea, phospho-Chk1 antibody, percent positive cells, primary screen (AID 1186); conditions: hydroxyurea-induced phospho-Chk1 immunofluorescence imaging, higher = more signal
# [6] = blockers of DNA damage checkpoint Chk1 activation – imaging, HeLa, hydroxyurea, phospho-Chk1 nuclear intensity, primary screen (AID 1187); conditions: hydroxyurea-induced phospho-Chk1 immunofluorescence imaging, higher = more signal
Compound,composite z-score [1],composite z-score [2],z-score [3],z-score [4],z-score [5],z-score [6]
C=CCN(C(=O)C(c1cccs1)N(CCOCCO)C(=O)/C=C\C(=O)O)C(C)(C)C (configuration not stated),-0.344 (inactive) and 0.0156 (inactive),-0.281 and -0.228,0.0905 and 0.921,0.175 (inactive) and -0.386 (inactive),0.0502 (inactive) and -0.289 (inactive),-0.124 (inactive) and 0.0803 (inactive)
O=C1C[C@]2(c3ccc([N+](=O)[O-])cc3)C(=O)N(Cc3ccccc3)c3cc(CO)ccc3[C@H]2N1C1CCCCC1,-0.182 (inactive) and 0.877 (inactive),-0.242 and 0.519,1.04 and -1.97,-1.48 (inactive) and -3.19 (inactive),0.112 (inactive) and -0.427 (inactive),0.357 (inactive) and -0.265 (inactive)
C=CCN(CCCC)C(=O)C(c1cccs1)N(C(=O)/C=C\C(=O)O)c1ccc(CCO)cc1 (configuration not stated),1.82 (inactive) and -0.761 (inactive),-0.319 and -1.84,0.28 and 0.445,-1.28 (inactive) and -0.734 (inactive),0.655 (inactive) and -0.177 (inactive),1.04 (inactive) and 0.345 (inactive)
C=C[C@@H](C)[C@@H](O)c1ccc(O)c2ccccc12,0.238 (inactive) and 0.467 (inactive),-0.54 and -0.684,1.31 and -0.772,-3.43 (inactive) and -4.33 (inactive),0.789 (inactive) and 0.536 (inactive),1.17 (inactive) and 0.193 (inactive)
C=CCN(CCCC)C(=O)C(c1cccs1)N(C(=O)/C=C\C(=O)O)c1c(Cl)cccc1CO (configuration not stated),-1.2 (inactive) and -0.551 (inactive),-1.64 and 0.45,-0.486 and -0.375,0.477 (inactive) and -0.33 (inactive),0.0771 (inactive) and -0.132 (inactive),0.677 (inactive) and -0.0581 (inactive)
C=CCN(CCCC)C(=O)C1N(C(C)(C)CO)C(=O)C2C(C(=O)O)C3C=CC21O3 (configuration not stated),-0.485 (inactive) and -0.807 (inactive),0.214 and -0.185,0.102 and 0.116,-0.224 (inactive) and -0.0596 (inactive),-0.356 (inactive) and 0.83 (inactive),-0.0315 (inactive) and 1.16 (inactive)
C[N+](C)(C)CCCCNC(=O)[C@@H]1C[C@@H]2C(=O)N[C@@H](CCCC[N+](C)(C)C)C(=O)N2[C@@H]1c1cccc(OCCO)c1,0.785 (inactive) and 1.87 (inactive),0.697 and 0.917,-0.0982 and -0.462,-0.648 (inactive) and -1.01 (inactive),-0.123 (inactive) and -0.528 (inactive),0.0051 (inactive) and -0.229 (inactive)
CC(C)[Si]1(C(C)C)OCc2cc(C3CC3)nc(CCc3ccccc3)c21,1.11 (inactive) and 0.0908 (inactive),-0.663 and -0.481,-0.541 and 0.653,-0.448 (inactive) and 0.438 (inactive),0.0389 (inactive) and 0.993 (inactive),0.579 (inactive) and 0.548 (inactive)
CCCCN1CC=CC23O[C@@H]4C=CCCOC(=O)C4[C@H]2C(=O)N(C(C)CO)[C@@H]3C1=O (some centres not stated),-0.0981 (inactive) and -0.455 (inactive),-0.41 and -0.585,0.0728 and -0.271,-5.84 (inactive) and -4.77 (inactive),0.34 (inactive) and -0.204 (inactive),0.293 (inactive) and -0.258 (inactive)
CC(CO)N1C(=O)[C@@H]2C3C(=O)OCCC=C[C@H]3OC23C=CCN(Cc2ccccc2)C(=O)[C@@H]13 (some centres not stated),-0.05 (inactive) and 0.127 (inactive),-0.4 and -0.181,-1.1 and -0.233,-5.29 (inactive) and -4.45 (inactive),-0.769 (inactive) and -0.0621 (inactive),-0.426 (inactive) and -0.217 (inactive)
C=CCN(CCCC)C(=O)C(c1cccs1)N(CCOCCO)C(=O)/C=C\C(=O)O (configuration not stated),0.455 (inactive) and 0.476 (inactive),-0.836 and -0.765,0.329 and -0.0611,0.578 (inactive) and 0.724 (inactive),-0.36 (inactive) and 0.442 (inactive),0.132 (inactive) and 1.47 (inactive)
C[N+](C)(C)CCCCCCNC(=O)[C@H]1C[C@H]2C(=O)N[C@@H](CCCC[N+](C)(C)C)C(=O)N2[C@H]1c1cccc(OCCO)c1,0.421 (inactive) and 1.17 (inactive),0.691 and 0.903,0.11 and 0.17,-2.01 (inactive) and -2.31 (inactive),0.247 (inactive) and 0.199 (inactive),0.316 (inactive) and -0.109 (inactive)
